In PubChem BioAssay:
Calls of active or inactive are those of the source. Unless noted, no rule for the calls is given here.

Assays:
[1] = resazurin metabolic signal in HepG2 cells – cell-based, resazurin fluorescence, 24 h, PK04 Diversity Set, profiling panel (AID 1172); conditions: HepG2 viability, higher = more signal
[2] = budding yeast growth changes without added modifier – OD600, strain BY4716, 24 h, basal condition, primary screen (AID 1173); conditions: S. cerevisiae BY4716 growth, OD600, 24 h; higher = more signal, called active from +8 up or from −8 down
[3] = viability profiling in MM1S myeloma cells – cell-based, resazurin fluorescence, basal, 24 h, PK04 Diversity Set, profiling panel (AID 1174); conditions: higher = more signal, called active from +8 up or from −8 down;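 also: MM1S multiple myeloma cell line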
[4] = target: Dihydroorotate dehydrogenase (quinone), mitochondrial (Plasmodium falciparum (isolate 3D7)) (UniProt Q08210); assay: inhibition of P. falciparum DHODH – biochemical, C-terminal His tag, absorbance 600 nm, primary screen (AID 1175); conditions: PfDHODH enzyme, DCIP absorbance 600 nm; higher = more signal, called active from +8 up or from −8 down;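 also: recombinant parasite enzyme with a five histidine tag at its C terminus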
Chain of Dihydroorotate dehydrogenase (quinone), mitochondrial (Plasmodium falciparum (isolate 3D7)) (Q08210 whole entry, looked up): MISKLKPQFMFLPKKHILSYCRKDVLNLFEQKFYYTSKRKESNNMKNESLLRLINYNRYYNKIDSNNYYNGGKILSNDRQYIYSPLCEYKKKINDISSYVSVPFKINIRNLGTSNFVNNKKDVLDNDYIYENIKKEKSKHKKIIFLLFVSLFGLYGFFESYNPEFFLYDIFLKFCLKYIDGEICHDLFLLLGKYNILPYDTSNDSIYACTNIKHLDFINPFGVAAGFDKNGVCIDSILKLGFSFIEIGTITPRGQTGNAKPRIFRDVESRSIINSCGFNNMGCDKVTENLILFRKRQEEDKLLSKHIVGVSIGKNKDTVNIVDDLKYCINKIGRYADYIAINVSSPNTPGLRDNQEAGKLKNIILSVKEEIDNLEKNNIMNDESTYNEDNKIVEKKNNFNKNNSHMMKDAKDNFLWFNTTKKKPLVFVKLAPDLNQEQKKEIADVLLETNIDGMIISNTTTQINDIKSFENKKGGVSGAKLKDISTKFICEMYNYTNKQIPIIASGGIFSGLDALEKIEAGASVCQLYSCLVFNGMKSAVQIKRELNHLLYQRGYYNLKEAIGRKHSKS

[5] = inhibition of PAO1 biofilm formation – strain PAO1, LB-PBS medium, absorbance 600 nm, primary screen (AID 1176); conditions: P. aeruginosa PAO1 growth/biofilm, A600, 12 h; higher = more signal
[6] = growth modulation of vineyard yeast isolate – strain RM11-1a, OD600, basal, 24 h, primary screen (AID 1177);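 also: cultures grown under basal conditions with no added stressor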; conditions: S. cerevisiae RM11-1a growth, OD600, 24 h; higher = more signal, called active from +8 up or from −8 down
[7] = growth of efflux-deficient E. coli DRC39 – strain DRC39, OD650, 24 h, E. coli filamentation inducers, primary screen (AID 1178);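 also: growth measured as culture turbidity by optical density at 650 nm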; conditions: E. coli DRC39 acrAB, higher = more signal, called active from +8 up or from −8 down
[8] = growth of efflux-deficient E. coli DRC39 – strain DRC39, OD650, 48 h, E. coli filamentation inducers, primary screen (AID 1179);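 also: screen aims at cell division blockers that make cells filament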; conditions: E. coli DRC39 delta-acrAB growth, higher = more signal, called active from +8 up or from −8 down
[9] = viability profiling in RPMI8226 myeloma cells – cell-based, resazurin fluorescence, basal, 24 h, PK04 Diversity Set, profiling panel (AID 1180); conditions: higher = more signal;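 also: RPMI8826 multiple myeloma cell line at 5000 cells per well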
[10] = target: E3 ubiquitin-protein ligase XIAP (Homo sapiens) (UniProt P98170); assay: small molecules binding XIAP protein – biophysical, small-molecule microarray, fluorescence 635 nm, primary screen (AID 1181); conditions: higher = more signal;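 also: score merges 667 nm emission and signal to noise over triplicate slides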
Chain of E3 ubiquitin-protein ligase XIAP (Homo sapiens) (P98170 whole entry, looked up, the tested form may be a part): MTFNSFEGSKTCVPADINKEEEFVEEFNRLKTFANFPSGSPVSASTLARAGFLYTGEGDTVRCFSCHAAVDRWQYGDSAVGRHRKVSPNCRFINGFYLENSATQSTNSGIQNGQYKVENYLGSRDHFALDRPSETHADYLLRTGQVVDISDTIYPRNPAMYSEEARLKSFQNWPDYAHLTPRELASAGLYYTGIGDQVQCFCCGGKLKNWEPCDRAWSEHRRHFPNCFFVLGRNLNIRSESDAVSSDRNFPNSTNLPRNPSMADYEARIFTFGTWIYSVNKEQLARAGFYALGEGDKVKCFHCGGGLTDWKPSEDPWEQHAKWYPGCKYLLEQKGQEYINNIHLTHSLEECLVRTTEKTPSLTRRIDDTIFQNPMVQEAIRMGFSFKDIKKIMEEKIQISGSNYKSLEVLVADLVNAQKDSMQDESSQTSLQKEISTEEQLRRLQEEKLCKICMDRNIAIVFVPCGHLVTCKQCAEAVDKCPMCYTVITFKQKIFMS

[11] = test system: XIP peptide (Xip251-270) binding; assay: XIP fragment 251-270 binding compounds – biochemical, small-molecule microarray, fluorescence 635/667 nm, 0.1 µg/mL protein, primary screen (AID 1182); conditions: fluorescent protein binding, 635 nm, higher = more signal, called active from +8 up or from −8 down
XIP peptide (Xip251-270) = assay: compounds binding XIP fragment 251-270 – biochemical, small-molecule microarray, fluorescence 635/667 nm, 0.5 µg/mL protein, primary screen (AID 1183); conditions: fluorescence 635 nm, higher = more signal
[12] = blood-stage malaria parasite viability loss – strain 3D7, DAPI fluorescence, 100 nL, primary screen (AID 1184);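 also: parasites grown inside human red blood cells in medium with human serum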; conditions: P. falciparum 3D7 growth, 3 d, higher = more signal
[13] = target: Homeobox protein Hox-A13 (Mus musculus) (UniProt Q62424); assay: disruptors of Hoxa13 oligonucleotide interaction – biochemical, fluorescence polarization, labeled oligonucleotide, primary screen (AID 1185); conditions: Hoxa13:DNA binding, 15 min, higher = more signal, called active from +8 up or from −8 down
Chain of Homeobox protein Hox-A13 (Mus musculus) (Q62424 whole entry, looked up): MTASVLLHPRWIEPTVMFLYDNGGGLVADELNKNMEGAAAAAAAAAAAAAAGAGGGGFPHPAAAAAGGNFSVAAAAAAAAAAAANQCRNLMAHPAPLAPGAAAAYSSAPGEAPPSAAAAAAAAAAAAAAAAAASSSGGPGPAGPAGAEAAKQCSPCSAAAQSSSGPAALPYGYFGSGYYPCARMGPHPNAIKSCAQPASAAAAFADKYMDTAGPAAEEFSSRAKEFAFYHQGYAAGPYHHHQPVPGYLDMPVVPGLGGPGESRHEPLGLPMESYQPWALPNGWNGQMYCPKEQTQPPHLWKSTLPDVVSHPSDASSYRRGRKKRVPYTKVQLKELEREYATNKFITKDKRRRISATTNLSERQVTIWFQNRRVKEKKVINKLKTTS

[14] = blockers of DNA damage checkpoint Chk1 activation – imaging, HeLa, hydroxyurea, phospho-Chk1 antibody, percent positive cells, primary screen (AID 1186); conditions: hydroxyurea-induced phospho-Chk1 immunofluorescence imaging, higher = more signal
[15] = blockers of DNA damage checkpoint Chk1 activation – imaging, HeLa, hydroxyurea, phospho-Chk1 nuclear intensity, primary screen (AID 1187); conditions: hydroxyurea-induced phospho-Chk1 immunofluorescence imaging, higher = more signal

Structure (SMILES): CCCC=C(CCC)[C@@H](NC(=O)c1cccs1)c1ccc(C(F)(F)F)cc1
- z-score [1]: 0.74
- z-score [2]: 0.872 (inactive)
- z-score [3]: 0.116 (inactive)
- composite z-score [4]: -4.81 (inactive)
- z-score [5]: 1.69 (inactive)
- z-score [6]: 0.196 (inactive)
- z-score [7]: 0.224 (inactive)
- z-score [8]: -0.262 (inactive)
- z-score [9]: 0.455
- composite z-score [10]: 0.309
- composite z-score [11]: 0.0798 (inactive)
- composite z-score (XIP peptide (Xip251-270)): 0.477
- z-score [12]: -1.65
- z-score [13]: -2.14 (inactive)
- z-score [14]: 0.247 (inactive)
- z-score [15]: 0.201 (inactive)

Structure (SMILES): COC(=O)[C@@]1(Cc2ccc(F)cc2)[C@H]2c3cc(C(=O)N4CCCC4)n(Cc4ccc(S(C)(=O)=O)cc4)c3C[C@H]2CN1C(=O)c1ccccc1
- z-score [1]: -0.608
- z-score [2]: 1.01 (inactive)
- z-score [3]: -1.03 (inactive)
- composite z-score [4]: -0.159 (inactive)
- z-score [5]: 1.09 (inactive)
- z-score [6]: 0.458 (inactive)
- z-score [7]: -1.12 (inactive)
- z-score [8]: -0.704 (inactive)
- z-score [9]: -0.948
- composite z-score [10]: 0.261
- composite z-score [11]: 0.845 (inactive)
- composite z-score (XIP peptide (Xip251-270)): 0.116
- z-score [12]: -1.46
- z-score [13]: -4.4 (inactive)
- z-score [14]: 0.396 (inactive)
- z-score [15]: 0.172 (inactive)

Structure (SMILES): O=C1C2C=CC(C(O)c3cccc4ccccc34)N(Nc3ccccc3F)C2C(=O)N1c1ccccc1 (centres undefined)
- z-score [1]: 0.0332
- z-score [2]: -0.103 (inactive)
- z-score [3]: -0.186 (inactive)
- composite z-score [4]: -0.629 (inactive)
- z-score [5]: 1.11 (inactive)
- z-score [6]: 0.0054 (inactive)
- z-score [7]: -0.844 (inactive)
- z-score [8]: -0.204 (inactive)
- z-score [9]: 0.0889
- composite z-score [10]: 0.321
- composite z-score [11]: 1.09 (inactive)
- composite z-score (XIP peptide (Xip251-270)): 0.871
- z-score [12]: 0.71
- z-score [13]: -3.52 (inactive)
- z-score [14]: 0.228 (inactive)
- z-score [15]: 0.807 (inactive)

Structure (SMILES): O=C1C[C@@](C(=O)NCCN2CCOCC2)(c2ccc([N+](=O)[O-])cc2)[C@@H](c2ccc(CO)cc2)N1CC12CC3CC(CC(C3)C1)C2
- z-score [1]: -2.48
- z-score [2]: -11.2 (active)
- z-score [3]: -3.17 (inactive)
- composite z-score [4]: -0.601 (inactive)
- z-score [5]: 0.733 (inactive)
- z-score [6]: 1.77 (inactive)
- z-score [7]: -0.924 (inactive)
- z-score [8]: -1.66 (inactive)
- z-score [9]: -3.82
- composite z-score [10]: -0.182
- composite z-score [11]: 1.28 (inactive)
- composite z-score (XIP peptide (Xip251-270)): 0.795
- z-score [12]: -1.29
- z-score [13]: -4.58 (inactive)
- z-score [14]: -0.489 (inactive)
- z-score [15]: -0.649 (inactive)

Structure (SMILES): COCCCNC(=O)[C@]1(CCC(=O)OC(C)(C)C)N=C(c2ccc(OCCCO)cc2)O[C@@H]1c1ccccc1CN=[N+]=[N-]
- z-score [1]: 0.49
- z-score [2]: -0.199 (inactive)
- z-score [3]: -0.123 (inactive)
- composite z-score [4]: 0.249 (inactive)
- z-score [5]: 1.56 (inactive)
- z-score [6]: -0.123 (inactive)
- z-score [7]: 0.323 (inactive)
- z-score [8]: -0.187 (inactive)
- z-score [9]: -0.0741
- composite z-score [10]: 0.23
- composite z-score [11]: -0.0552 (inactive)
- composite z-score (XIP peptide (Xip251-270)): 0.848
- z-score [12]: -2.08
- z-score [13]: -6.66 (inactive)
- z-score [14]: -0.113 (inactive)
- z-score [15]: -0.534 (inactive)

Structure (SMILES): COc1cc2c(cc1OC)CN(C(=O)[C@@H]1[C@H]3C(=O)O[C@H](c4ccccc4)[C@H](c4ccccc4)N3[C@H](c3ccccc3OCCO)[C@@]13C(=O)Nc1ccc(C#CCCO)cc13)CC2
- z-score [1]: 0.0986
- z-score [2]: 1.28 (inactive)
- z-score [3]: -0.0469 (inactive)
- composite z-score [4]: 0.379 (inactive)
- z-score [5]: 2.35 (inactive)
- z-score [6]: 1.98 (inactive)
- z-score [7]: 0.158 (inactive)
- z-score [8]: 0.793 (inactive)
- z-score [9]: 0.43
- composite z-score [10]: 0.271
- composite z-score [11]: 2.75 (inactive)
- composite z-score (XIP peptide (Xip251-270)): 0.827
- z-score [12]: -2.18
- z-score [13]: 3.45 (inactive)
- z-score [14]: 0.14 (inactive)
- z-score [15]: 0.598 (inactive)

Structure (SMILES): C=CCC(OC(C)=O)[C@@H]1[C@@H](N(Cc2ccc(-c3ccccc3)cc2)C(=O)c2ccc(-c3ccccc3)cc2)c2cc(OCCCO)ccc2N1C(=O)Cc1ccc2ccccc2c1 (some centres undefined)
- z-score [1]: 0.289
- z-score [2]: 0.274 (inactive)
- z-score [3]: 0.7 (inactive)
- composite z-score [4]: -0.0366 (inactive)
- z-score [5]: 0.526 (inactive)
- z-score [6]: -0.357 (inactive)
- z-score [7]: -0.433 (inactive)
- z-score [8]: -0.5 (inactive)
- z-score [9]: 0.465
- composite z-score [10]: 0.225
- composite z-score [11]: -0.313 (inactive)
- composite z-score (XIP peptide (Xip251-270)): -0.241
- z-score [12]: 0.799
- z-score [13]: -1.05 (inactive)
- z-score [14]: 0.321 (inactive)
- z-score [15]: 0.392 (inactive)

Structure (SMILES): CC(C)C[C@@H]1NC(=O)[C@@H]2C[C@H](C(=O)O)[C@H](c3cccc(OCCO)c3)N2C1=O
- z-score [1]: -0.314
- z-score [2]: -0.0664 (inactive)
- z-score [3]: 0.254 (inactive)
- composite z-score [4]: -1.16 (inactive)
- z-score [5]: -0.447 (inactive)
- z-score [6]: -0.747 (inactive)
- z-score [7]: 0.398 (inactive)
- z-score [8]: -0.263 (inactive)
- z-score [9]: 0.294
- composite z-score [10]: -0.059
- composite z-score [11]: 1.04 (inactive)
- composite z-score (XIP peptide (Xip251-270)): 0.708
- z-score [12]: -0.222
- z-score [13]: -2.76 (inactive)
- z-score [14]: 0.0342 (inactive)
- z-score [15]: 0.153 (inactive)

Structure (SMILES): [N-]=[N+]=NCc1ccccc1C[C@]1(C(=O)N2CCCCC2)N=C(c2ccc(OCCCO)cc2)O[C@H]1c1ccccc1N=[N+]=[N-]
- z-score [1]: 0.297
- z-score [2]: 0.264 (inactive)
- z-score [3]: -2.36 (inactive)
- composite z-score [4]: 0.168 (inactive)
- z-score [5]: 0.426 (inactive)
- z-score [6]: 0.875 (inactive)
- z-score [7]: 0.173 (inactive)
- z-score [8]: -0.446 (inactive)
- z-score [9]: -2.4
- composite z-score [10]: -0.332
- composite z-score [11]: 0.113 (inactive)
- composite z-score (XIP peptide (Xip251-270)): 0.694
- z-score [12]: -1.95
- z-score [13]: 0.766 (inactive)
- z-score [14]: -0.273 (inactive)
- z-score [15]: -0.448 (inactive)
